22 compounds from PubChem BioAssay (Tox21) can be followed below.

Calls of active or inactive are those of the source. Unless noted, the call rests on the fitted dose curve; in most records, active means well fitted curve in the direction sought with a large enough effect in the repeat runs; inconclusive means weak or mixed curves; inactive means no such curve, though single readings can be large; an effect the other way counts as inactive or inconclusive.

Test [1] can be described thus: qHTS assay to identify small molecule antagonists of the thyroid receptor (TR) signaling pathway - cell viability counter screen (AID 743064). Further: nearly all actives have a fitted effect of over 50% in size. Further: potency means the concentration at half of the fitted maximal effect. In short, it runs like this:
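In-well cytotoxicity read by CellTiter-Fluor (30 min, 37 C) following 23.5 h exposure of GH3 cells bearing a TRE-luciferase sensor. Compounds were added alongside 1 nM (final) T3 to drive TR transactivation.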
(Quantitative high-throughput screening tests each substance at several concentrations.)

Test [2] in a line: qHTS assay to identify small molecule antagonists of the thyroid receptor (TR) signaling pathway (AID 743065). Further: nearly all actives have a fitted effect of over 55% in size. Further: potency means the concentration at half of the fitted maximal effect. In short, it runs like this:
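GH3.TRE-Luc rat pituitary cells carrying two TR response elements driving luciferase were plated for 4 h, given compound plus 1 nM T3 (final), and incubated 23.5 h at 37 C. ONE-Glo luminescence measured reporter inhibition; CellTiter-Fluor fluorescence tracked cytotoxicity.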

The target of test [3] is Estrogen receptor (Homo sapiens) (UniProt P03372). The test can be described thus: qHTS assay to identify small molecule antagonists of the estrogen receptor alpha (ER-alpha) signaling pathway (AID 743069; active means well fitted curve in the direction sought with a large enough effect in the signal ratio in the repeat runs, not every such curve was filed as active; inconclusive means weak or mixed curves, or effect the other way; inactive means no such curve, though single readings can be large or run the other way; the % refers to the signal ratio). In short, it runs like this:
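A 17beta-estradiol challenge was applied right after compound transfer to ER-alpha-UAS-bla HEK293 cells previously kept in charcoal-stripped serum. Plates stood 18 hr at 37C and 5% CO2; fluorescence was read following 2 hr FRET substrate loading at room temperature.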

A short description of test [4]: qHTS assay to identify small molecule antagonists of the estrogen receptor alpha (ER-alpha) signaling pathway - cell viability counter screen (AID 743074; calls by dose curve;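 further: HEK293 cells carrying ER-alpha-UAS-bla reporter stimulated with 17beta-estradiol; nearly all actives have a fitted effect of over 45% in size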; further: potency means the concentration at half of the fitted maximal effect).
Test [5] deals with Estrogen receptor (Homo sapiens) (UniProt P03372). In words: qHTS assay to identify small molecule agonists of the estrogen receptor alpha (ER-alpha) signaling pathway (AID 743075; calls by dose curve;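 further: HEK293 GripTite cells with ER-alpha and UAS-driven beta-lactamase reporter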; further: potency means the concentration at half of the fitted maximal effect).
Estrogen receptor (Homo sapiens), sequence (P03372 whole entry, looked up): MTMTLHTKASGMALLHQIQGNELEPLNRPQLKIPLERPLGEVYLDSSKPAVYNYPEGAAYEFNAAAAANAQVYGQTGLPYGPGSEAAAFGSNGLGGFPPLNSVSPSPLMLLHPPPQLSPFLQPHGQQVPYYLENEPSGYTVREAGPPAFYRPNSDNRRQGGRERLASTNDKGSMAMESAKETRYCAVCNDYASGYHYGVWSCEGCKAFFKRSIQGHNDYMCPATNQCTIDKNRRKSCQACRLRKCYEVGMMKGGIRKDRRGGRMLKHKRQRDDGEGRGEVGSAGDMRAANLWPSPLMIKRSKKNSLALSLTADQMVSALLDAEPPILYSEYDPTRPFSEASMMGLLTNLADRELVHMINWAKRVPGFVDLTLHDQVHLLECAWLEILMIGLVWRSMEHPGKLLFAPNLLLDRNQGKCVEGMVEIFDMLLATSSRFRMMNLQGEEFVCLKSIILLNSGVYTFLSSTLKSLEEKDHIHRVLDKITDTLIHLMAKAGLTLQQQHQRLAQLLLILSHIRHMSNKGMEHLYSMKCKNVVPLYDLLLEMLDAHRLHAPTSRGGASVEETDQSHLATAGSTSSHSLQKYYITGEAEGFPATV
The nature of test [6]: qHTS assay to identify small molecule antagonists of the estrogen receptor alpha (ER-alpha) signaling pathway using the BG1 cell line (AID 743080; calls by dose curve;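 further: BG1 cells stimulated with 17beta-estradiol alongside compound; nearly all actives have a fitted effect of over 25% in size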; further: potency means the concentration at half of the fitted maximal effect). Summed up: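 BG1Luc4E2, endogenous ER-alpha, 4xERE-luc; 5 d charcoal-stripped FBS, phenol red free; 24 h plating; cpd + 17beta-estradiol 21.5 h, 37 C/5% CO2; CellTiter-Fluor viability 30 min, then ONE-Glo luciferase 30 min RT.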

Test [7] in a line: qHTS assay to identify small molecule antagonists of the estrogen receptor alpha (ER-alpha) signaling pathway using the BG1 cell line - cell viability counter screen (AID 743081).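 Further: compound given together with 17beta-estradiol as the ER stimulus; nearly all actives have a fitted effect of over 45% in size.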 Further: potency means the concentration at half of the fitted maximal effect.
Test [8] addresses Aromatase (Homo sapiens) (UniProt P11511). In words: qHTS assay to identify aromatase inhibitors (AID 743083). Further: nearly all actives have a fitted effect of over 55% in size. Further: potency means the concentration at half of the fitted maximal effect.
Test [9] concerns thyroid hormone receptor (rat, GH3 cells). The test can be described thus: qHTS assay to identify small molecule agonists of the thyroid receptor (TR) signaling pathway (AID 743066; calls by dose curve).
In test [10] the target is Estrogen receptor (Homo sapiens) (UniProt P03372). In words: qHTS assay to identify small molecule agonists of the estrogen receptor alpha (ER-alpha) signaling pathway using the BG1 cell line (AID 743079). Further: nearly all actives have a fitted effect of over 20% in size. Further: potency means the concentration at half of the fitted maximal effect. The conditions noted are these: BG1Luc4E2 cells, ERE-luciferase agonist, 22 h; activation: at 70.3 µM (top of the series).

Aromatase (Homo sapiens), sequence (P11511 whole entry, looked up): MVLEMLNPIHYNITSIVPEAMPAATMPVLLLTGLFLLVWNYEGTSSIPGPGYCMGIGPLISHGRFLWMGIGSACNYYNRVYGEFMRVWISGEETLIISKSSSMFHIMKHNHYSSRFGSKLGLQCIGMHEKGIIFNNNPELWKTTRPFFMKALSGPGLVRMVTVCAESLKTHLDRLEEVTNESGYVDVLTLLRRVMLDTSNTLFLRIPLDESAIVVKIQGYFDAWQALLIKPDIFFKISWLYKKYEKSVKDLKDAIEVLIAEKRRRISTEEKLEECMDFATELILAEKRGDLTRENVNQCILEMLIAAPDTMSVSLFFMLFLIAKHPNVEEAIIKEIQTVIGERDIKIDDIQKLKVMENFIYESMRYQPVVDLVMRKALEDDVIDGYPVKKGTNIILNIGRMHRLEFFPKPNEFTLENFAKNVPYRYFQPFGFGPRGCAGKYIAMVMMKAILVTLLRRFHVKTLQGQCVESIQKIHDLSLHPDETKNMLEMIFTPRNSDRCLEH

As to `Clc1cc(Cl)c(OCC#CI)cc1Cl`, the Potency in test [1] is 7.5 µM (active); in [2], 6.68 µM (active); in test [6] it was 33.5 µM (active); in [8], 16.8 µM (active). Besides, the Potency entry in [3], in [4], in test [5] and in test [7] was “inactive” in each case.
For `CC(=O)O[C@H]1CC[C@@]2(C)C(=CC[C@H]3[C@@H]4CC[C@H](C(C)=O)[C@@]4(C)CC[C@@H]32)C1`, the Potency entry in test [1], in test [2], in [9], in test [6], in test [7] and in test [8] was “inactive” each time. Further, in test [5], the Potency was 16.9 µM [inconclusive] (active).
Turning to `CC(C)N1CCN(c2ccc(OC[C@H]3CO[C@](Cn4cncn4)(c4ccc(Cl)cc4Cl)O3)cc2)CC1`, the Potency in test [1] was 6.39 µM (active); in test [2], 4.52 µM (active). The Potency entry in test [3], in [5] and in test [10] was “inactive” throughout.
On to `C/C1=C2N=C(/C=C3N=C(/C(C)=C4\[N-]C(C(CC(N)=O)C4(C)CCC(=O)NCC(C)OP(=O)([O-])OC4C(CO)OC(n5cnc6cc(C)c(C)cc65)C4O)C4(C)N=C1C(CCC(N)=O)C4(C)CC(N)=O)C(CCC(N)=O)C\3(C)C)C(CCC(N)=O)C/2(C)CC(N)=O.[CH3-].[Co+3]` (stereo not given), for which the results for the Potency in [1], in test [2] and in [8] were 29.8 µM (active), 11.9 µM (active) and 13.3 µM (active), respectively. Also, in [9], the Potency entry is “inactive”.
Turning to `CCCCCC(O)/C=C/C=O` (stereo not given), the Potency entry in test [1], in test [2], in [9], in [7] and in test [8] was “inactive” each time.
On to `CCN(CC)CCCC(C)Nc1cc(/C=C/c2ccccc2Cl)nc2cc(Cl)ccc12` (stereo not given), for which the Potency was 26.6 µM (active) in [1] and 29.8 µM (active) in test [2]. The Potency result in [3], in [4], in test [5], in test [10] and in test [6] was “inactive” each time.
Turning to `C=C1C(=C/C=C2\CCC[C@]3(C)[C@@H]([C@H](C)/C=C/[C@H](C)C(C)C)CC[C@@H]23)C[C@@H](O)C[C@@H]1O`, the Potency in test [1] and in test [2] was 29.8 µM (active) throughout. Besides, the Potency result in [9], in test [5] and in test [10] was “inactive” each time.
For the compound `CO[C@H]1C=CO[C@@]2(C)Oc3c(C)c(O)c4c(O)c(c5c(nc6cc(C)ccn65)c4c3C2=O)NC(=O)/C(C)=C\C=C[C@H](C)[C@H](O)[C@@H](C)[C@@H](O)[C@@H](C)[C@H](OC(C)=O)[C@@H]1C`, the Potency result in test [1], in test [2], in test [9] and in [7] was “inactive” throughout.
In the case of `CN(C)CCCN1c2ccccc2C(C)(C)c2ccccc21`, the Potency in test [1] is 23.7 µM (active); in test [2] it was 26.6 µM (active). Besides, the Potency result in test [3], in test [4], in test [5], in test [10], in [7] and in test [8] was “inactive” throughout.
Take `Cc1cccc(C)c1NC(=O)NC1=CCCN1C`: the Potency result in test [1], in [2], in [9], in test [7] and in test [8] was “inactive” each time.
On to `S=C1SCN(Cc2ccccc2)CN1Cc1ccccc1`, for which the Potency in test [1] was 18.8 µM (active); in test [2] it was 18.8 µM (active); in [10], 26.6 µM (active). Further, the Potency result in test [3], in [4], in test [5], in test [7] and in test [8] was “inactive” each time.
As for `O=P(O)(O)C(Sc1ccc(Cl)cc1)P(=O)(O)O`, the Potency entry in test [1], in test [2], in test [9], in test [4] and in test [8] was “inactive” in each case.
For the compound `CC1(S(=O)(=O)O)CC(=O)c2ccccc2C1=O` (stereo not given), the Potency in test [1] is 13.3 µM (active); in [2], 13.3 µM (active); in test [6], 33.5 µM (active); in test [8], 26.6 µM (active). Also, the Potency entry in test [4] and in test [7] was “inactive” throughout.
In the case of `CN1CCN(CCCN2c3ccccc3Sc3ccccc32)CC1`, the Potency was 13.3 µM (active) in test [1] and 23.7 µM (active) in [2]. In addition, the Potency entry in test [4], in test [5], in [10] and in test [6] was “inactive” each time.
`O=[N+]([O-])c1c(Cl)cccc1-c1c[nH]cc1Cl`: the Potency was 29.8 µM (active) in [1], 26.6 µM (active) in test [2] and 4.77 µM [inconclusive] (active) in [5].
With `C#C[C@]1(O)CC[C@H]2[C@@H]3CCC4=C/C(=N/O)CC[C@@H]4[C@H]3CC[C@@]21CC`, the Potency is 29.8 µM (active) in test [1]; 11.9 µM (active) in test [2]; 0.151 µM [inconclusive] (active) in test [5]; 0.0422 µM (active) in test [10]; 23.7 µM (active) in test [8]. Also, the Potency entry in test [4] and in test [7] was “inactive” in each case.
For `CC[C@@H](C(=O)O)[C@@H]1O[C@@H]([C@@H](C)[C@H](O)[C@H](C)C(=O)[C@H](CC)[C@H]2O[C@]3(C=C[C@@H](O)[C@]4(CC[C@@](C)([C@H]5CC[C@](O)(CC)[C@H](C)O5)O4)O3)[C@H](C)C[C@@H]2C)[C@@H](C)C[C@@H]1C`, the Potency in [1] was 0.15 µM (active); in [2], 0.0944 µM (active); in [4], 0.151 µM (active); in test [7] it was 6.68 µM (active). Further, the Potency entry in test [5] and in test [8] was “inactive” throughout.
Turning to `CC[C@@H](C(=O)[C@@H](C)[C@@H](O)[C@H](C)[C@@H]1O[C@@H]([C@@H](CC)C(=O)O)CC[C@@H]1C)[C@H]1O[C@]2(C=C[C@@H](O)[C@]3(CC[C@@](C)([C@H]4CC[C@](O)(CC)[C@H](C)O4)O3)O2)[C@H](C)C[C@@H]1C`, the Potency in [1] and in test [2] was 0.668 µM (active) each time. Also, the Potency result in test [8] is “inactive”.
As to `CC(C(=O)O)c1ccc(C2CCCCC2)c2ccccc12` (stereo not given), the Potency result in test [1], in [9], in test [3], in test [4], in [5] and in test [10] was “inactive” in each case. Besides, the Potency entry in [6] and in test [7] was “inactive” in each case.
On to `O=C1CSC2(CCN(CCCN3c4ccccc4Sc4ccc(Cl)cc43)CC2)N1`, for which the Potency in [1] and in test [2] was 10.6 µM (active) each time. Also, the Potency entry in [5] is “inactive”.
For `CCCCC(=O)OCC(=O)[C@]1(O)Cc2c(O)c3c(c(O)c2[C@@H](O[C@H]2C[C@H](NC(=O)C(F)(F)F)[C@H](O)[C@H](C)O2)C1)C(=O)c1c(OC)cccc1C3=O`, the Potency in test [1] was 9.44 µM (active); in [2], 5.96 µM (active); in test [7] it was 23.7 µM (active). In addition, the Potency entry in test [4] and in test [8] was “inactive” throughout.
On to `C=C1C(=C/C=C2\CCC[C@]3(C)[C@@H]([C@H](C)CCCC(C)(C)O)CC[C@@H]23)C[C@@H](O)C[C@@H]1O`, for which the Potency in test [1] is 23.7 µM (active); in test [2] it was 13.3 µM (active); in test [4] it was 23.9 µM (active); in test [6] it was 29.8 µM (active); in test [7], 2.37 µM (active). The Potency result in test [5] and in [8] was “inactive” each time.
